Results on 40 molecules are retold here after PubChem BioAssay.

Each structure is given as a SMILES string. Active and inactive are the calls of the source. Rule as the data show it: active = inhibition above about 25%; inactive = the rest.

This test can be described thus: repression of VP16-driven luciferase reporter – cell-based, luminescence, high throughput, counter-screen for SRC1 inhibitor project (AID 588824). The following applies: cell-based VP16 transactivation luciferase luminescence; at 3.6 µM; stronger effect = higher value. A general note: A reporter such as luciferase makes a cellular process visible.
The inhibition is the drop in the measured response relative to a control, in per cent. Regarding `O=C1CCC/C1=c1\s/c(=C/c2cccnc2)c(=O)n1-c1ccccc1`, the inhibition is 17.8% (inactive).

For the molecule `Cc1cc(CSc2ccccc2)ccc1NC(=O)c1ccc(CN2CCOCC2)cc1`, the inhibition is 33.4% (active).

Consider `CCCNC(=O)C1(C)CCCN(Cc2cccc(C#N)c2)C1` (stereo not given), for which the inhibition is 26% (active).

Regarding `COc1ccc(C(=O)c2c(C)c3ccccc3n2CC(O)CNC(C)C)cc1` (stereo not given), the inhibition was -0.38% (inactive).

As to `COc1cc(C(=O)O)cc(NC(=O)c2ccco2)c1OC`, the inhibition is 2.33% (inactive).

In the case of `COc1ccc(CCC(C)NCc2cc(OC)cc(OC)c2)cc1` (stereo not given), the inhibition was -6.4% (inactive).

As to `CCOc1ccc(CCN2C(=S)N([C@@H](Cc3ccc(O)cc3)CN3CCC[C@@H]3CN3C(=S)NC[C@@H]3CC(C)C)C[C@@H]2CC(C)C)cc1`, the inhibition is -0.17% (inactive).

Consider `CCOc1cccc(/C=N/NC(=O)c2cccnc2)c1O`, for which the inhibition was 9.63% (inactive).

For the molecule `CN(C)CCNC(=O)c1cccc2nc3c(ccc4ccccc43)nc12`, the inhibition is 40.4% (active).

`CC(O)c1nc2cc([N+](=O)[O-])ccc2n1Cc1ccccc1` (stereo not given): the inhibition was -6.35% (inactive).

For `CCN1CCN(c2ccc(S(=O)(=O)N3CCCCC3)cc2NC(=O)/C=C/c2cc(OC)ccc2OC)CC1`, the inhibition was 7.17% (inactive).

Turning to `CCCn1ncc(/C=N/O)c1C`, the inhibition was 25.9% (active).

`COc1ccccc1OCCn1c(C)c(C=O)c2ccccc21`: the inhibition is 8.95% (inactive).

As for `O=C(Nc1ccc2c(c1)N(S(=O)(=O)c1cccs1)CCC2)c1c(F)cccc1F`, the inhibition is -5.05% (inactive).

With `O=C(Nc1ccn(Cc2c(F)c(F)c(F)c(F)c2F)n1)c1ccc(COc2ccccc2Cl)cc1`, the inhibition was 8.16% (inactive).

Regarding `CCOC(=O)C(=O)NNc1ccc(F)cc1`, the inhibition was -4.08% (inactive).

In the case of `CN(C)S(=O)(=O)c1ccc(N2CCCC2)c(C(=O)OCC(=O)NC2(C#N)CCCCC2)c1`, the inhibition was -9.13% (inactive).

As to `CCCCC(=O)Nc1cccn2ncnc12`, the inhibition was 14.8% (inactive).

On to `CC1CN(c2nc3ccccc3nc2SCC(=O)Nc2cccc(C(F)(F)F)c2)CC(C)O1` (stereo not given), for which the inhibition is 5.85% (inactive).

For the molecule `COc1cccc(C2=CC(=O)CC(C)(C)C2)c1`, the inhibition is 14.3% (inactive).

Consider `Cc1cccc(-n2ncc3c2CCCC3NC(=O)CCN2CCCCO2)c1C` (stereo not given), for which the inhibition was -2.39% (inactive).

Take `COc1ccc2c(c1)c(C(C)=O)c(C)n2-c1ccccc1`: the inhibition was 19.1% (inactive).

As to `COc1ccc2c(c1)-c1c(ssc1=S)C(C)(C)N2C(=O)CSC1=NCCS1`, the inhibition was 12.4% (inactive).

As to `COc1ccc(C(=O)Nc2ccc(Cl)c(S(=O)(=O)N3CCOCC3)c2)cc1`, the inhibition is 1.15% (inactive).

As for `Cc1cc([N+](=O)[O-])nn1CCCC(=O)Nc1ccc(Cl)cc1Cl`, the inhibition was -4.49% (inactive).

For the molecule `O=c1[nH]cnc2sc3c(c12)CCCCC3`, the inhibition is -2.41% (inactive).

In the case of `CCCc1cc(C(=O)N(C)CC(=O)Nc2ccc(OCC)c(OCC)c2)sc1C`, the inhibition is 17.3% (inactive).

Consider `Cc1csc(NC(=O)c2cc(-c3ccccc3)nc3ccccc23)n1`, for which the inhibition was 1.79% (inactive).

`COC(=O)c1ccc2c(c1)NC(=O)c1ccccc1S2`: the inhibition was -1.54% (inactive).

Regarding `Cn1c(=O)c2[nH]c(Nc3ccccc3)nc2n(C)c1=O`, the inhibition was 0.08% (inactive).

Turning to `Cc1csc2ncnc(NCCc3ccccn3)c12`, the inhibition was 21.8% (inactive).

Regarding `CN(C)/C=C/C(=O)c1ccn(S(=O)(=O)c2ccccc2)c1`, the inhibition was -2.37% (inactive).

Turning to `CCOc1ccccc1N1CCN(CC(=O)NC(C)c2ccccc2)CC1` (stereo not given), the inhibition is 0.65% (inactive).

In the case of `Cc1ccc(CNc2ncnc3ccc(-c4ccc(CO)o4)cc23)o1`, the inhibition is 14.7% (inactive).

On to `COC(C(=O)Nc1ccc(S(=O)(=O)Nc2ccc(C)c(C)c2)cc1)c1ccccc1` (stereo not given), for which the inhibition is -12.5% (inactive).

Turning to `COc1ccc(S(=O)(=O)N(C)C[C@H]2Oc3c(NC(=O)Nc4c(C)noc4C)cccc3C(=O)N([C@H](C)CO)C[C@@H]2C)cc1`, the inhibition is 9.48% (inactive).

As to `Cc1ccc(OCC(=O)NNC(=O)c2ccc3c(=O)n4c(nc3c2)CCC4)cc1`, the inhibition was -3.2% (inactive).

As to `CC(C)Cn1c(N)c(C(=O)COC(=O)CC23CC4CC(CC(C4)C2)C3)c(=O)n(C)c1=O`, the inhibition is 34.8% (active).

With `Cc1ccc(-c2nc(-c3ccccc3)no2)c(Cl)c1`, the inhibition is -16.6% (inactive).

Turning to `CC(=O)NC(c1cccs1)c1cc(F)c2cccnc2c1O` (stereo not given), the inhibition was 15.3% (inactive).
